PubChem BioAssay AID504462 (Sanford-Burnham Center for Chemical Genomics, 2011)
The whole screen tested about 340,000 compounds, of which about 1,700 (0.5%) were called active. The entries come from a sample that favours actives as a whole. A number with no mark means an inactive call. Rule as the data show it: active = inhibition above about 40%; inactive = the rest.

These compounds were tested against Cysteine protease ATG4B (Homo sapiens) (UniProt Q9Y4P1) (assay: ATG4B protease inhibitors, primary screen, biochemical, fluorescence, uHTS (AID 504462)). Conditions: ATG4B cleavage of LC3-PLA2, NBD-HPC fluorescence, 1 h; at 8.33 µM; stronger effect = higher value.
Cysteine protease ATG4B (Homo sapiens), sequence (Q9Y4P1 whole entry, looked up): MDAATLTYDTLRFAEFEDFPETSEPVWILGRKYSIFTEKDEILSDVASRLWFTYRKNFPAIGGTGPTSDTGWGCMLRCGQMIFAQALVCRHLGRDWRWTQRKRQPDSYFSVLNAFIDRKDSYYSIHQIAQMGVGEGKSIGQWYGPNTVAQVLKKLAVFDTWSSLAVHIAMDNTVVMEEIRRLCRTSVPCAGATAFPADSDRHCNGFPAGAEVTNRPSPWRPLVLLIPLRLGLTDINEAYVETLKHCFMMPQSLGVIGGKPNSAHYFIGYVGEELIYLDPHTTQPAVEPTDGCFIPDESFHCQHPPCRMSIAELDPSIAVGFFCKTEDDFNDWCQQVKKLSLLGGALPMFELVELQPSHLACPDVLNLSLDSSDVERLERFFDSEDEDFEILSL

| SMILES | inhibition |
| --- | --- |
| COC(=O)c1c(NC(=O)c2c(Cl)cnn2C)sc(C)c1C | -7.14% |
| CCN(CC(=O)Nc1c(F)cccc1F)C(=O)c1ccc(-c2ccccc2)cc1 | 4.11% |
| O=c1c2sccc2nc(SCc2cc(=O)n3ccccc3n2)n1-c1ccc(Br)cc1 | 47.5% (active) |
| FC(F)(F)c1cccc(N/N=C/c2ccccc2)c1 | -3.29% |
| CCN(CC)S(=O)(=O)c1ccc(N(C)Cc2ccc(C(F)(F)F)cc2)nc1 | -7.77% |
| C=CCC1(CC=C)CCCN1C(=O)c1cc(COc2ccc(-n3cncn3)cc2)on1 | 7.84% |
| CS(=O)(=O)N(Cc1ccccc1Cl)c1ccc(C(=O)NCc2cccnc2)cc1 | -9.46% |
| O=C(COC(=O)Cn1[nH]c(=O)c2ccccc2c1=O)Nc1c(Cl)cccc1C(F)(F)F | 1.19% |
| CC(=O)c1cnc(-c2ccccc2)s1 | -11.9% |
| FC(F)(F)Oc1ccc(NC(=S)NCc2ccccc2)cc1 | 40.2% (active) |
| CC(=O)c1c(C)[nH]c(C(=O)NCCCN2CCCC2)c1C | -3.1% |
| CCS(=O)(=O)C1=NSC2=NC(=O)/C(=C\c3ccc(OS(=O)(=O)c4ccccc4)cc3)C(=N)N21 | 43.1% (active) |
| CN(Cc1ccc(F)cc1Cl)S(=O)(=O)c1cccs1 | 11% |
| O=C(CSc1nc2ccccc2[nH]1)N/N=C/C=C\c1ccccc1[N+](=O)[O-] | 7.51% |
| CCOc1ccc(-n2c(SC(C)C(=O)OC)nc3c(c2=O)SCC3)cc1 (stereo not drawn) | 46.2% (active) |
| Cc1ccccc1N1CCN(C2CCCN(C(=O)c3ocnc3C)C2)CC1 (stereo not drawn) | 4.49% |
| CC(=O)N1CCN(C(=O)c2cc(-c3ccc(Cl)s3)nc3ccccc23)CC1 | 2% |
| Cc1ccc(NC(=S)NCCc2ccc(Cl)cc2)c(C)c1 | 5.82% |
| CCCCCc1c(C)nc(N2CCN(Cc3ccc4c(c3)OCO4)CC2)[nH]c1=O | -0.63% |
| COc1cc(OC)cc(C(=O)Nc2ccc(-c3nc4ccccc4o3)c(O)c2)c1 | 1% |
| Cc1ccc(/C=C/C(=O)O)cc1S(=O)(=O)N1CCC(Cc2ccccc2)CC1 | 3.43% |
| CS(=O)(=O)Nc1ccc(C(=O)N2CCCC2)cc1 | -2.74% |
| N#Cc1c(-c2ccccc2)nc(SCc2cccc(C(F)(F)F)c2)[nH]c1=O | 34.9% |
| O=C(N/N=C/c1coc2ccccc2c1=O)c1cc2ccccc2o1 | 61.1% (active) |
| CCOC(=O)c1c(-c2ccccc2)oc2cc(Br)c(O)cc12 | -6.47% |
| COCCCNC(=S)NC(=O)c1ccc([N+](=O)[O-])cc1 | -7.22% |
| C#CCOCCOCCOCCNc1nc(N2CCN(C(=O)Cn3cc(CCO)nn3)CC2)nc(N2CCN(C(=O)Cn3cc(CCCN=C(N)N)nn3)CC2)n1 | -2.83% |
| Cc1c(Cl)cccc1NC(=S)NCc1ccc2c(c1)OCO2 | 57.9% (active) |
